Test results published in PubChem BioAssay (Tox21).
Inconclusive results are not listed. Where a call stands in place of a potency, no number is given. Unmarked numbers belong to inactive results. Active and inactive are the calls of the source. The call rests on the fitted dose curve; in most records, active means well fitted cell-killing curve with a large enough effect in the repeat runs; inconclusive means weak or mixed curves, or effect the other way; inactive means flat fitted curve, though single readings scatter.

Test: qHTS assay to identify small molecule agonists of the constitutive androstane receptor (CAR) signaling pathway - cell viability counter screen (AID 1224836); further: nearly all actives have a fitted effect of over 45% in size
Details: HepG2-CYP2B6-hCAR viability, CellTiter-Fluor, 23 h, PK11195 added to every well; series mostly up to 92.4 µM; viability change, negative = cytotoxic: at the top concentration
Procedure, shortened: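 Compound titrations (15 concentrations) went onto HepG2-CYP2B6-hCAR cells 4 h after seeding, alongside PK11195 at a final 0.75 uM; a 23 h, 37 C/5% CO2 incubation preceded CellTiter-Fluor viability measurement.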
Potency means the concentration at half of the fitted maximal effect.

Row | Compound | Potency | viability change, negative = cytotoxic
1 | COC(C)COC(C)COC(C)CO (stereo unspecified) | inactive | –
2 | C[C@]12CCC(=O)C=C1CC[C@@H]1[C@@H]2C(=O)C[C@@]2(C)[C@H]1CC[C@]2(O)C(=O)CO | inactive | –
3 | Cc1cccc([N+](=O)[O-])c1C | inactive | –
4 | CCC(C)c1ccccc1O (stereo unspecified) | inactive | –
5 | O=C(c1ccccc1)c1ccccc1O | inactive | –
6 | Brc1cc(Oc2cc(Br)c(Br)c(Br)c2Br)c(Br)c(Br)c1Br | inactive | –
7 | CC1=CC2C3CC(C=C3C)C2C1 (stereo unspecified) | inactive | –
8 | Nc1ncn([C@@H]2O[C@H](CO)[C@@H](O)[C@H]2O)c(=O)n1 | 5.96 µM (active) | –
9 | OC(CCl)CCl | inactive | –
10 | CCC(C)CO (stereo unspecified) | inactive | –
11 | Cc1ccc2c(n1)Oc1ccc(C(C)C(=O)OCC(=O)N(C)C)cc1C2 (stereo unspecified) | inactive | –
12 | O=C(/C=C/c1ccccc1)OCc1ccccc1 | inactive | –
13 | C#C[C@]1(O)CC[C@H]2[C@@H]3CCc4cc(OC)ccc4[C@H]3CC[C@@]21C | inactive | –
14 | Cc1cccc(N(C)C(=S)Oc2ccc3ccccc3c2)c1 | inactive | –
15 | CC(C(=O)O)c1cccc(C(=O)c2ccccc2)c1 (stereo unspecified) | inactive | –
16 | Clc1nc(Cl)c(Cl)c(Cl)c1Cl | inactive | –
17 | O=C(Nc1ccc(Cl)cc1)Nc1ccc(Cl)c(Cl)c1 | 17.2 µM (active) | –
18 | O=CCc1ccccc1 | inactive | –

Row | Compound | Potency | viability change, negative = cytotoxic
19 | OC1CCCCCCCCCCC1 | inactive | –
20 | OC[C@H]1O[C@@H]2O[C@H]3[C@H](O)[C@@H](O)[C@@H](O[C@H]4[C@H](O)[C@@H](O)[C@@H](O[C@H]5[C@H](O)[C@@H](O)[C@@H](O[C@H]6[C@H](O)[C@@H](O)[C@@H](O[C@H]7[C@H](O)[C@@H](O)[C@@H](O[C@H]8[C@H](O)[C@@H](O)[C@@H](O[C@H]1[C@H](O)[C@H]2O)O[C@@H]8CO)O[C@@H]7CO)O[C@@H]6CO)O[C@@H]5CO)O[C@@H]4CO)O[C@@H]3CO | inactive | –
21 | CC(C)Oc1ccc2c(=O)c(-c3ccccc3)coc2c1 | inactive | –
22 | Cc1ccc(C)c(O)c1C | inactive | –
23 | Cc1[nH]c(=O)c(C#N)cc1-c1ccncc1 | inactive | –
24 | CCCCC/C=C/C=C/C=O | inactive | –
25 | c1ccncc1 | inactive | –
26 | Cc1cccc(C(=O)O)c1 | inactive | –
27 | CCCCC(CC)COCC1CO1 (stereo unspecified) | inactive | –
28 | O=C(COc1ccc(Cl)cc1)N1CCN(Cc2ccc3c(c2)OCO3)CC1 | – | 0.891% [at 42.5 µM]
29 | O=[N+]([O-])c1ccc2c(c1)Cc1ccccc1-2 | inactive | –
30 | CC(C)OB(OC(C)C)OC(C)C | inactive | –
31 | CC(CCC(=O)O)(c1ccc(O)cc1)c1ccc(O)cc1 | inactive | –
32 | CC(=O)C1(C)CC2=C(CCCC2(C)C)CC1C (stereo unspecified) | inactive | –
33 | CCOC(=O)C(C#N)=C(c1ccccc1)c1ccccc1 | inactive | –
34 | CC(C)(C)NC(=O)[C@H]1CC[C@H]2[C@@H]3CC[C@H]4NC(=O)C=C[C@]4(C)[C@H]3CC[C@]12C | inactive | –
35 | C[C@]12CC[C@H]3[C@@H](CCC4=CC(=O)CC[C@@]43C)[C@@H]1CC[C@@H]2C(=O)CO | inactive | –
36 | C=C(C)C(=O)OCCOC(=O)C(=C)C | inactive | –
